Consider 37 compounds from PubChem BioAssay (Tox21).

Records with an inconclusive call do not appear. Entries that show only a call come without a potency. A number with no mark means an inactive call. The source made the active and inactive calls. Calls come from the whole dose curve; as a rule, active = well fitted curve in the direction sought with a large enough effect in the repeat runs; inconclusive = weak or mixed curves; inactive = no such curve, though single readings can be large; an effect the other way counts as inactive or inconclusive.

Nuclear receptor subfamily 1 group I member 3 (Homo sapiens), sequence (Q14994 whole entry, looked up): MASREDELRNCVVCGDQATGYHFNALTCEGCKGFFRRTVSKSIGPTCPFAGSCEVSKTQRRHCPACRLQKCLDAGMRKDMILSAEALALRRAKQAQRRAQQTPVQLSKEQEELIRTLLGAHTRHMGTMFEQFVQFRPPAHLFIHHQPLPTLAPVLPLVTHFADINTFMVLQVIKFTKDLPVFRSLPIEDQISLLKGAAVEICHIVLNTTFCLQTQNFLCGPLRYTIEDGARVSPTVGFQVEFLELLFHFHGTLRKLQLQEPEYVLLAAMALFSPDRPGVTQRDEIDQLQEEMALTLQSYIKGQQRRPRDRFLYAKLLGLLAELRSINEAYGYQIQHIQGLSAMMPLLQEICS

Tested on in one assay: not listed separately
Description: qHTS assay to identify small molecule antagonists of the constitutive androstane receptor (CAR) signaling pathway - cell viability counter screen (AID 1224837). Note: nearly all actives have a fitted effect of over 45% in size. The note with it: HepG2-CYP2B6-hCAR viability, CellTiter-Fluor, 23 h, co-treated with 50 nM CITCO; series mostly up to 92.4 µM. The method in brief: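 Cells are seeded, rested 4 hr at 37 C/5% CO2, dosed with compound (15-point series) and 50 nM CITCO, incubated a further 23 hr, and then CellTiter-Fluor reagent is added before fluorescence is read. The line is HepG2 with stable hCAR and CYP2B6-2.2kb.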
(In qHTS, concentration-response curves come from the screen itself.)
As to `CC/C=C\C/C=C\C/C=C\CCCCCCCC(=O)OC`, the Potency result is “inactive”.
Regarding `O=[N+]([O-])c1ccc(CO)cc1`, the Potency result was “inactive”.
The same measure, in the same setting: with `O=C1OC(O)C(C(Cl)Cl)=C1Cl` (stereo unspecified) the entry was “inactive”.
Turning to `CCSCC`, the Potency result was “inactive”.
In the case of `CC(=O)CC(N)=O`, the Potency entry was “inactive”.
On the same count and under the same terms, with `CC(C)=NNC(N)=S` the entry was “inactive”; with `CC(C)c1ccc2sc3ccccc3c(=O)c2c1`, “inactive”; with `COc1cc([C@@H]2c3cc4c(cc3[C@@H](O[C@@H]3O[C@@H]5CO[C@@H](C)O[C@H]5[C@H](O)[C@H]3O)[C@H]3COC(=O)[C@H]23)OCO4)cc(OC)c1O`, “inactive”.

Another assay concerns the target Nuclear receptor subfamily 1 group I member 3 (Homo sapiens) (UniProt Q14994). Description: qHTS assay to identify small molecule antagonists of the constitutive androstane receptor (CAR) signaling pathway (AID 1224838). Note: nearly all actives have a fitted effect of over 40% in size. Note: potency is the fitted concentration of half-maximal effect. The note with it: HepG2-CYP2B6-hCAR luciferase, CITCO-stimulated, 24 h; series mostly up to 92.4 µM. The method in brief: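 Luminescence from a CYP2B6-2.2kb promoter reporter in hCAR-expressing HepG2 cells reflects CAR signaling. Cells received compounds at 15 concentrations and 50 nM CITCO (final), then incubated 24 h at 37 C/5% CO2.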
With `COc1cc(/C=C/C(=O)CC(=O)/C=C/c2ccc(O)c(OC)c2)ccc1O`, the Potency was 54.8 µM (active).
On the same count and under the same terms, with `O=C(CCN1CCC(c2ccccc2)C1)c1ccc2c(c1)OCCO2` (stereo unspecified) the entry was “inactive”.
The same measure, in the same setting: with `CCCCCCCCCCCCCCCCCCNC(=O)OC1CCN(C(=O)OC[C@H](COC(=O)N(Cc2cccc[n+]2CC)C(=O)c2ccccc2OC)OC)CC1` the entry was “inactive”; with `CCN(CC)c1ccc2c(c1)Oc1cc(N(CC)CC)ccc1C21OC(=O)c2ccccc21`, “inactive”; with `N#Cc1nc(Cl)c(Cl)c(Cl)c1Cl`, 24.3 µM (active).
The same measure, in the same setting: the entry for `CC(C)(C)c1ccc(OC2CCCCC2O)cc1` (stereo unspecified) is “inactive”; for `CN[C@H]1CC[C@@H](c2ccc(Cl)c(Cl)c2)c2ccc(S(N)(=O)=O)cc21` it is 61.1 µM (active); for `C=CC(C)(C)O` it is “inactive”.
With `S=C1NC=NC2N=CNC12` (stereo unspecified), the Potency was 6.11 µM (active).
Still for that read-out and setting: with `Cc1cc(C)c(O)c(C(C)(C)C)c1` the entry was “inactive”.
On to `CCCCCCCCOC(=O)c1cc(O)c(O)c(O)c1`, for which the Potency entry was “inactive”.
On to `O=C(O)CN(CCCN(CC(=O)O)CC(=O)O)CC(=O)O`, for which the activity, negative = inhibition is -21.7% [at 19 µM].
In the case of `CCOC=C(C(=O)OCC)C(=O)OCC`, the Potency result is “inactive”.
The same measure, in the same setting: with `COc1cccc(-c2ccc(/C=C\CN3CCCCCC3)cc2Cl)c1` the entry was “inactive”; with `Nc1cc([N+](=O)[O-])cc(Cl)c1O`, “inactive”; with `CC1(C)[C@H]2CC[C@]1(C)C(=O)C2`, “inactive”.
As for `O[Si](c1ccccc1)(c1ccccc1)c1ccccc1`, the Potency entry was “inactive”.
Consider `CCC(O)CO` (stereo unspecified), for which the Potency entry was “inactive”.
The same measure, in the same setting: the entry for `Oc1cccc2c(O)cccc12` is “inactive”; for `c1ccc2cc3c4ccccc4c4ccccc4c3cc2c1` it is 10.9 µM (active); for `Cn1ccnc1` it is “inactive”.
Same read-out and setting: with `Cc1cccc(C)c1C` the entry was “inactive”; with `NC(=O)c1ccccc1Cl`, “inactive”; with `C/C=C/C(=O)C1=C(C)C=CCC1(C)C`, “inactive”.
Same read-out and setting: with `O=C1C=CC(=O)N1c1cccc(N2C(=O)C=CC2=O)c1` the figure was 61.1 µM (active); with `CCC1(C)C(=O)N(Cl)C(=O)N1Cl` (stereo unspecified), “inactive”; with `CC(C)(C)c1cc(CCC(=O)OCCSCCOC(=O)CCc2cc(C(C)(C)C)c(O)c(C(C)(C)C)c2)cc(C(C)(C)C)c1O`, “inactive”.
In the case of `CCCCCCCCCCCCS(=O)(=O)Cl`, the activity, negative = inhibition is -3.15% [at 19 µM].
With `CCOc1nc(F)cc2nc(S(=O)(=O)Nc3c(Cl)cccc3C(=O)OC)nn12`, the Potency entry is “inactive”.

A further assay shares this target. Description: qHTS assay to identify small molecule agonists of the constitutive androstane receptor (CAR) signaling pathway (AID 1224839).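 For activation: HepG2 cells stably carrying human CAR and a CYP2B6 luciferase reporter.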 Note: nearly all actives have a fitted effect of over 15% in size. Note: potency is the fitted concentration of half-maximal effect. The note with it: HepG2 hCAR CYP2B6-luciferase, agonist mode, 24 h; series mostly up to 92.4 µM. The method, boiled down:
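HepG2 cells stably expressing hCAR and a CYP2B6-2.2kb luciferase reporter were treated with compounds at 15 concentrations plus 0.75 uM PK11195 (final) for 24 h at 37 C; luminescence was read after ONE-Glo addition.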
Consider `COc1cc(/C=C/C(=O)CC(=O)/C=C/c2ccc(O)c(OC)c2)ccc1O`, for which the Potency entry was “inactive”.
With `O=C(CCN1CCC(c2ccccc2)C1)c1ccc2c(c1)OCCO2` (stereo unspecified), the Potency result was “inactive”.
Same read-out and setting: with `CCCCCCCCCCCCCCCCCCNC(=O)OC1CCN(C(=O)OC[C@H](COC(=O)N(Cc2cccc[n+]2CC)C(=O)c2ccccc2OC)OC)CC1` the entry was “inactive”; with `CCN(CC)c1ccc2c(c1)Oc1cc(N(CC)CC)ccc1C21OC(=O)c2ccccc21`, “inactive”.
`N#Cc1nc(Cl)c(Cl)c(Cl)c1Cl`: the Potency entry was “inactive”.
On the same count and under the same terms, with `CC(C)(C)c1ccc(OC2CCCCC2O)cc1` (stereo unspecified) the figure was 27.3 µM (active); with `CN[C@H]1CC[C@@H](c2ccc(Cl)c(Cl)c2)c2ccc(S(N)(=O)=O)cc21`, “inactive”.
As for `C=CC(C)(C)O`, the Potency result is “inactive”.
For the compound `S=C1NC=NC2N=CNC12` (stereo unspecified), the Potency entry is “inactive”.
The same measure, in the same setting: the entry for `Cc1cc(C)c(O)c(C(C)(C)C)c1` is “inactive”; for `CCCCCCCCOC(=O)c1cc(O)c(O)c(O)c1` it is “inactive”.
Consider `O=C(O)CN(CCCN(CC(=O)O)CC(=O)O)CC(=O)O`, for which the activation was -1.05% [at 19 µM].
`CCOC=C(C(=O)OCC)C(=O)OCC`: the Potency result is “inactive”.
On to `COc1cccc(-c2ccc(/C=C\CN3CCCCCC3)cc2Cl)c1`, for which the Potency entry was “inactive”.
Consider `Nc1cc([N+](=O)[O-])cc(Cl)c1O`, for which the Potency entry is “inactive”.
`CC1(C)[C@H]2CC[C@]1(C)C(=O)C2`: the Potency result was “inactive”.
The same measure, in the same setting: with `O[Si](c1ccccc1)(c1ccccc1)c1ccccc1` the figure was 30.6 µM (active); with `CCC(O)CO` (stereo unspecified), “inactive”; with `Oc1cccc2c(O)cccc12`, 30.6 µM (active).
Take `c1ccc2cc3c4ccccc4c4ccccc4c3cc2c1`: the Potency result is “inactive”.
The same measure, in the same setting: with `Cn1ccnc1` the entry was “inactive”; with `Cc1cccc(C)c1C`, “inactive”; with `NC(=O)c1ccccc1Cl`, “inactive”.
Same read-out and setting: the entry for `C/C=C/C(=O)C1=C(C)C=CCC1(C)C` is “inactive”.
As for `O=C1C=CC(=O)N1c1cccc(N2C(=O)C=CC2=O)c1`, the Potency entry is “inactive”.
The same measure, in the same setting: the entry for `CCC1(C)C(=O)N(Cl)C(=O)N1Cl` (stereo unspecified) is “inactive”.
Regarding `CC(C)(C)c1cc(CCC(=O)OCCSCCOC(=O)CCc2cc(C(C)(C)C)c(O)c(C(C)(C)C)c2)cc(C(C)(C)C)c1O`, the Potency result was “inactive”.
For `CCCCCCCCCCCCS(=O)(=O)Cl`, the activation was -0.0973% [at 19 µM].
Consider `CCOc1nc(F)cc2nc(S(=O)(=O)Nc3c(Cl)cccc3C(=O)OC)nn12`, for which the Potency entry was “inactive”.
